Experimental findings from PubChem BioAssay (Tox21) are described below.

Structures are written as SMILES. Inconclusive results are not listed. Entries that show only a call come without a potency. Some compounds were tested as several samples or in several runs, with calls that do not always agree. Calls of active or inactive are those of the source. Calls come from the whole dose curve.

In the first experiment the target is Acetylcholinesterase (Homo sapiens) (UniProt P22303). The experiment can be described thus: Acetylcholinesterase (AChE) small molecule antagonists: colormetric cell-based qHTS assay (AID 1347395). Note: nearly all actives have a fitted effect of over 30% in size. The conditions noted are these: SH-SY5Y cells AChE activity, colorimetric (Ellman); series mostly up to 115 µM. The method in brief: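 SH-SY5Y cells, plated overnight at 37 C, were exposed to compounds for 30 min at 37 C and 5% CO2. Acetylthiocholine plus DTNB was then added, and thiocholine from endogenous AChE was quantified colorimetrically after 90 min at 37 C.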
Chain of Acetylcholinesterase (Homo sapiens) (P22303 whole entry, looked up): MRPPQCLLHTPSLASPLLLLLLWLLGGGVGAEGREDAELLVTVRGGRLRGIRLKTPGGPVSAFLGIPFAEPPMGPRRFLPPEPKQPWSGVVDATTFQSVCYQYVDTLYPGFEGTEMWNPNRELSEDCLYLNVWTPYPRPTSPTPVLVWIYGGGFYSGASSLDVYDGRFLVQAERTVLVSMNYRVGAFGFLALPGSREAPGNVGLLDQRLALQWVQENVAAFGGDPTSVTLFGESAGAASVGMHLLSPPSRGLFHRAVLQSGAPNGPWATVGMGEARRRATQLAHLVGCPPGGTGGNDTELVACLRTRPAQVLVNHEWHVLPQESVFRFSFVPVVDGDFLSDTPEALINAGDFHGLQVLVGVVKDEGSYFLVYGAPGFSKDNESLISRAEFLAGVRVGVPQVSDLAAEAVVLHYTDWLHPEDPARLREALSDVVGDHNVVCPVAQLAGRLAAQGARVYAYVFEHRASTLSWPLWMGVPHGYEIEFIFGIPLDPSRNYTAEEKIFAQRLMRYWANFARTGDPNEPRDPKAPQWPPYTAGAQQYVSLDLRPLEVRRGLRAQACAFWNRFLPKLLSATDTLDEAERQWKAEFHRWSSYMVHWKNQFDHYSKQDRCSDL
For orientation: qHTS replaces the single test concentration by a dilution series.
With `COC=O`, the activity, negative = inhibition is 2.05% [at 10.5 µM] (inactive).
As for `Oc1ccc(N=Nc2ccccc2)cc1`, the Potency entry is “inactive”.
On to `CCN1CCCC1CN` (stereo not given), for which the Potency entry was “inactive”.
As for `CCCCC/C(C=O)=C\c1ccccc1`, the Potency entry is “inactive”.
Same read-out and setting: the same measure for `S=c1nccc[nH]1`: “inactive”.
Still for that read-out and setting: the same measure for `CC(=O)c1ccc(Cl)c(Cl)c1Cl`: “inactive”; for `CCOC(=O)C(F)(F)F`: “inactive”.
On to `C=C(C)C(=O)NCCC[N+](C)(C)C`, for which the Potency result is “inactive”.
Same read-out and setting: under `O=C(O)CCCCCCCC(=O)O` stands “inactive”.
The same measure, in the same setting: the same measure for `CO[C@@]1(NC(=O)Cc2cccs2)C(=O)N2C(C(=O)O)=C(COC(N)=O)CS[C@@H]21`: “inactive”; for `Cc1cn([C@H]2C=C[C@@H](CO)O2)c(=O)[nH]c1=O`: “inactive”; for `COc1cc(O)cc(O)c1`: “inactive”.
For the compound `CC(=O)C(C)O` (stereo not given), the Potency result is “inactive”.
The same measure, in the same setting: the same measure for `CCCCCCCCNC(C)C(O)c1ccc(SC(C)C)cc1` (stereo not given): “inactive”; for `CC1=CC2C3CC(C=C3C)C2C1` (stereo not given): “inactive”; for `CCCCOC(=O)c1ccc(O)cc1`: “inactive”.
On the same count and under the same terms, under `CN(C(=O)CN(CCO)CC(=O)N(C)C(C)(C)Cc1ccccc1)C(C)(C)Cc1ccccc1` stands “inactive”.
Same read-out and setting: the same measure for `C/C=C1/CC2C=CC1C2` (stereo not given): “inactive”; for `CCCCN1CCCC[C@H]1C(=O)Nc1c(C)cccc1C`: “inactive”.
As for `CCC(CC)C(=O)O`, the Potency entry is “inactive”.
Take `C1COCCO1`: the Potency result was “inactive”.
On the same count and under the same terms, under `O=C1OC(=O)C2CC=CCC12` (stereo not given) stands “inactive”; under `Cc1ccc(O)c2ncccc12`, “inactive”; under `O=C(Cl)c1ccc(C(=O)Cl)cc1`, “inactive”.
On the same count and under the same terms, the same measure for `CC(=O)[C@H]1CC[C@H]2[C@@H]3C[C@H](C)C4=CC(=O)CC[C@]4(C)[C@H]3[C@@H](O)C[C@]12C`: “inactive”; for `C=C(C)OC(C)=O`: “inactive”; for `CNC(=O)[C@H]1O[C@@H](n2cnc3c(NCc4cc(Cl)ccc4OCc4cc(C)no4)ncnc32)[C@H](O)[C@@H]1N`: “inactive”.
Same read-out and setting: the same measure for `CC(C)C(=O)Nc1cccc(C(F)(F)F)c1`: “inactive”; for `CCCCCC(=O)OCCc1ccccc1`: “inactive”; for `CCCCCC(N)=O`: “inactive”.
Consider `COc1ccc(COC(C)=O)cc1`, for which the Potency entry is “inactive”.
The same measure, in the same setting: under `Nc1ccc(Oc2ccc(Cl)cc2)cc1` stands “inactive”.
The same measure, in the same setting: under `Cc1cc(C)nc(NS(=O)(=O)c2ccc(N)cc2)n1` stands “inactive”.
On the same count and under the same terms, the same measure for `CC(=O)c1ccc(O)c(C(N)=O)c1`: “inactive”.
For `COc1ccc(N)c(C)c1`, the Potency result is “inactive”.
On the same count and under the same terms, under `FC(F)(F)c1ccc(Cl)c(Cl)c1` stands “inactive”; under `CCCCCC1CCCC(=O)O1` (stereo not given), “inactive”.
Still for that read-out and setting: under `Cc1ccc2c(c1)C(=O)c1ccccc1C2=O` stands “inactive”; under `CC1(C)CO[C@@H](CC(=O)O)CN1`, “inactive”; under `CCCCCCCCCC=O`, “inactive”.

Another experiment shares this target. The experiment in a line: Acetylcholinesterase (AChE) small molecule antagonists: enzyme-based qHTS assay (AID 1347397). Note: nearly all actives have a fitted effect of over 55% in size. To be noted: Potency: AChE enzyme activity inhibition; outcome: AChE enzyme activity inhibition; series mostly up to 115 µM. The method in brief: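 In this quantitative HTS, compounds from the Tox21 10K collection were preincubated 30 min at ambient temperature with recombinant human AChE dispensed at 50 mU/mL. Hydrolysis of acetylthiocholine was then followed for 10 min by DTNB colour development.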
As to `COC=O`, the activity change, negative = inhibition was 0.267% [at 10.5 µM] (inactive).
On to `Oc1ccc(N=Nc2ccccc2)cc1`, for which the Potency result was “inactive”.
Still for that read-out and setting: under `CCN1CCCC1CN` (stereo not given) stands “inactive”; under `CCCCC/C(C=O)=C\c1ccccc1`, “inactive”; under `S=c1nccc[nH]1`, “inactive”.
Regarding `CC(=O)c1ccc(Cl)c(Cl)c1Cl`, the Potency entry was “inactive”.
Same read-out and setting: the same measure for `CCOC(=O)C(F)(F)F`: “inactive”; for `C=C(C)C(=O)NCCC[N+](C)(C)C`: “inactive”; for `O=C(O)CCCCCCCC(=O)O`: “inactive”.
On to `CO[C@@]1(NC(=O)Cc2cccs2)C(=O)N2C(C(=O)O)=C(COC(N)=O)CS[C@@H]21`, for which the Potency entry was “inactive”.
Still for that read-out and setting: the same measure for `Cc1cn([C@H]2C=C[C@@H](CO)O2)c(=O)[nH]c1=O`: “inactive”; for `COc1cc(O)cc(O)c1`: “inactive”; for `CC(=O)C(C)O` (stereo not given): “inactive”.
The same measure, in the same setting: the same measure for `CCCCCCCCNC(C)C(O)c1ccc(SC(C)C)cc1` (stereo not given): “inactive”; for `CC1=CC2C3CC(C=C3C)C2C1` (stereo not given): “inactive”; for `CCCCOC(=O)c1ccc(O)cc1`: “inactive”.
The same measure, in the same setting: under `CN(C(=O)CN(CCO)CC(=O)N(C)C(C)(C)Cc1ccccc1)C(C)(C)Cc1ccccc1` stands “inactive”.
Consider `C/C=C1/CC2C=CC1C2` (stereo not given), for which the Potency result was “inactive”.
Still for that read-out and setting: the same measure for `CCCCN1CCCC[C@H]1C(=O)Nc1c(C)cccc1C`: “inactive”.
Same read-out and setting: the same measure for `CCC(CC)C(=O)O`: “inactive”.
Same read-out and setting: under `C1COCCO1` stands “inactive”; under `O=C1OC(=O)C2CC=CCC12` (stereo not given), “inactive”; under `Cc1ccc(O)c2ncccc12`, “inactive”.
In the case of `O=C(Cl)c1ccc(C(=O)Cl)cc1`, the Potency entry was “inactive”.
Consider `CC(=O)[C@H]1CC[C@H]2[C@@H]3C[C@H](C)C4=CC(=O)CC[C@]4(C)[C@H]3[C@@H](O)C[C@]12C`, for which the Potency entry is “inactive”.
In the case of `C=C(C)OC(C)=O`, the Potency entry is “inactive”.
Still for that read-out and setting: the same measure for `CNC(=O)[C@H]1O[C@@H](n2cnc3c(NCc4cc(Cl)ccc4OCc4cc(C)no4)ncnc32)[C@H](O)[C@@H]1N`: “inactive”; for `CC(C)C(=O)Nc1cccc(C(F)(F)F)c1`: “inactive”.
As for `CCCCCC(=O)OCCc1ccccc1`, the Potency result is “inactive”.
Same read-out and setting: the same measure for `CCCCCC(N)=O`: “inactive”; for `COc1ccc(COC(C)=O)cc1`: “inactive”; for `Nc1ccc(Oc2ccc(Cl)cc2)cc1`: “inactive”.
As to `Cc1cc(C)nc(NS(=O)(=O)c2ccc(N)cc2)n1`, the Potency result was “inactive”.
On the same count and under the same terms, the same measure for `CC(=O)c1ccc(O)c(C(N)=O)c1`: “inactive”.
Same read-out and setting: the same measure for `COc1ccc(N)c(C)c1`: “inactive”; for `FC(F)(F)c1ccc(Cl)c(Cl)c1`: “inactive”.
On the same count and under the same terms, the same measure for `CCCCCC1CCCC(=O)O1` (stereo not given): “inactive”; for `Cc1ccc2c(c1)C(=O)c1ccccc1C2=O`: “inactive”.
In the case of `CC1(C)CO[C@@H](CC(=O)O)CN1`, the Potency result is “inactive”.
The same measure, in the same setting: the same measure for `CCCCCCCCCC=O`: “inactive”.

Another experiment has the same target. The experiment in a line: Acetylcholinesterase (AChE) small molecule antagonists: fluorescence cell-based qHTS assay (AID 1347398). Note: nearly all actives have a fitted effect of over 50% in size. Note: potency is the fitted concentration of half-maximal effect. The conditions noted are these: SH-SY5Y cells; Potency: AChE activity; outcome: AChE activity; series mostly up to 115 µM. Summed up:
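Cells (SH-SY5Y) attached overnight, were dosed with compound or DMSO vehicle for 30 min at 37 C, and then incubated 40 min at room temperature with acetylthiocholine and Thiolite Green; green fluorescence indexed AChE activity.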
As to `COC=O`, the activity change, negative = inhibition was -1.7% [at 10.5 µM] (inactive).
Turning to `Oc1ccc(N=Nc2ccccc2)cc1`, the Potency entry is “inactive”.
The same measure, in the same setting: the same measure for `CCN1CCCC1CN` (stereo not given): “inactive”.
The same measure, in the same setting: under `CCCCC/C(C=O)=C\c1ccccc1` stands “inactive”; under `S=c1nccc[nH]1`, “inactive”.
The same measure, in the same setting: under `CC(=O)c1ccc(Cl)c(Cl)c1Cl` stands “inactive”; under `CCOC(=O)C(F)(F)F`, “inactive”; under `C=C(C)C(=O)NCCC[N+](C)(C)C`, “inactive”.
Regarding `O=C(O)CCCCCCCC(=O)O`, the Potency result was “inactive”.
On the same count and under the same terms, the same measure for `CO[C@@]1(NC(=O)Cc2cccs2)C(=O)N2C(C(=O)O)=C(COC(N)=O)CS[C@@H]21`: “inactive”; for `Cc1cn([C@H]2C=C[C@@H](CO)O2)c(=O)[nH]c1=O`: “inactive”; for `COc1cc(O)cc(O)c1`: “inactive”.
Same read-out and setting: the same measure for `CC(=O)C(C)O` (stereo not given): “inactive”; for `CCCCCCCCNC(C)C(O)c1ccc(SC(C)C)cc1` (stereo not given): “inactive”.
On to `CC1=CC2C3CC(C=C3C)C2C1` (stereo not given), for which the Potency result is “inactive”.
Still for that read-out and setting: the same measure for `CCCCOC(=O)c1ccc(O)cc1`: 36 µM (active) and inactive; for `CN(C(=O)CN(CCO)CC(=O)N(C)C(C)(C)Cc1ccccc1)C(C)(C)Cc1ccccc1`: “inactive”; for `C/C=C1/CC2C=CC1C2` (stereo not given): “inactive”.
On the same count and under the same terms, under `CCCCN1CCCC[C@H]1C(=O)Nc1c(C)cccc1C` stands “inactive”; under `CCC(CC)C(=O)O`, “inactive”; under `C1COCCO1`, “inactive”.
On the same count and under the same terms, under `O=C1OC(=O)C2CC=CCC12` (stereo not given) stands “inactive”.
Consider `Cc1ccc(O)c2ncccc12`, for which the Potency result is “inactive”.
On the same count and under the same terms, under `O=C(Cl)c1ccc(C(=O)Cl)cc1` stands “inactive”; under `CC(=O)[C@H]1CC[C@H]2[C@@H]3C[C@H](C)C4=CC(=O)CC[C@]4(C)[C@H]3[C@@H](O)C[C@]12C`, “inactive”.
As for `C=C(C)OC(C)=O`, the Potency was 32.7 µM (active) and inactive.
In the case of `CNC(=O)[C@H]1O[C@@H](n2cnc3c(NCc4cc(Cl)ccc4OCc4cc(C)no4)ncnc32)[C@H](O)[C@@H]1N`, the Potency result was “inactive”.
On the same count and under the same terms, under `CC(C)C(=O)Nc1cccc(C(F)(F)F)c1` stands “inactive”; under `CCCCCC(=O)OCCc1ccccc1`, “inactive”; under `CCCCCC(N)=O`, “inactive”.
Turning to `COc1ccc(COC(C)=O)cc1`, the Potency entry is “inactive”.
Still for that read-out and setting: under `Nc1ccc(Oc2ccc(Cl)cc2)cc1` stands “inactive”.
Take `Cc1cc(C)nc(NS(=O)(=O)c2ccc(N)cc2)n1`: the Potency entry is “inactive”.
On the same count and under the same terms, under `CC(=O)c1ccc(O)c(C(N)=O)c1` stands “inactive”.
The same measure, in the same setting: under `COc1ccc(N)c(C)c1` stands “inactive”; under `FC(F)(F)c1ccc(Cl)c(Cl)c1`, “inactive”.
The same measure, in the same setting: the same measure for `CCCCCC1CCCC(=O)O1` (stereo not given): “inactive”; for `Cc1ccc2c(c1)C(=O)c1ccccc1C2=O`: “inactive”.
Take `CC1(C)CO[C@@H](CC(=O)O)CN1`: the Potency entry is “inactive”.
On the same count and under the same terms, the same measure for `CCCCCCCCCC=O`: “inactive”.
